# Active and inactive are the calls of the source. Cut-off read from the data, not from the text of the source: active = fold change mostly below about -2 (no sharp cut-off); inactive = mostly above about -1.8.
# Assay: TERT promoter activity modulators, primary screen, cell-based, luciferase reporter, human (AID 1259240)
# Settings: A2780 TERT promoter luciferase reporter, 16 h; at 20 µM, fold versus average of vehicle-only wells
Structure (SMILES),fold change,outcome
c1cnc2c(SCc3cn4ccccc4n3)cccc2c1,-1.15 (inactive),
CCC(=O)N1CCc2cc(S(=O)(=O)CCC(=O)NCC3COc4ccccc4O3)ccc21 (centres undefined),-1.32 (inactive),
COc1cccc2cc(S(=O)(=O)c3ccccc3)c(=O)oc12,1.83 (inactive),
C=CCn1c(=N)n(CC(=O)C(C)(C)C)c2ccccc21,-1.1 (inactive),
Cc1ccc(-c2cc(N)n(S(=O)(=O)c3cccc([N+](=O)[O-])c3)n2)cc1,1.05 (inactive),
COc1ccccc1-c1c(C)nn2c(N3CCOCC3)cc(C)nc12,1.18 (inactive),
COc1ccc(NC(=O)c2cnccn2)cc1F,-1.32 (inactive),
Cn1c(SCC(=O)N2CCOCC2)nnc1-c1c[nH]c2ccccc12,,inactive
COc1ccc2cc3c(N)nn(C(=O)CSc4ccncc4)c3nc2c1,-1.05 (inactive),
CCOc1ccc(Oc2nc(NC(C)(C)C)nc(N3CCOCC3)n2)nn1,1.49 (inactive),
O=C1C2CCCCC2C(=O)N1c1nc2nc(-c3ccccc3)cc(=O)n2[nH]1 (centres undefined),1.17 (inactive),
CCOC(=O)CSc1n[nH]c(N)n1,-1.02 (inactive),
CCOC(=O)N1CCC(Nc2c(N3CCCCC3C)c(=O)c2=O)CC1 (centres undefined),1.02 (inactive),
Fc1ccccc1Nc1nc2ccccc2n2nnnc12,1.5 (inactive),
CC(=O)c1ccc(N2CCN(C(=O)CCCc3nnc4n5nc(C)nc5c5ccccc5n34)CC2)cc1,-1.6 (inactive),
CCOc1ccc2nc(NC(=O)CN(C)S(=O)(=O)c3cnc[nH]3)sc2c1,1.35 (inactive),
CN(C)CCN1C(=O)C(=O)/C(=C(\O)c2ccc(F)cc2)C12C(=O)N(C)c1ccccc12 (centres undefined),-1.34 (inactive),
CC(C)n1cnc2cc(NCc3ccccc3Cl)ccc21,-2.21 (active),
C=CCOc1cccc(C2c3c(oc4ccccc4c3=O)C(=O)N2c2nc(C)c(C(C)=O)s2)c1 (centres undefined),1.02 (inactive),
CC(C)Oc1cc(O)c2c(=O)c(-c3ccc(O)cc3)coc2c1,-6.88 (active),

Structure (SMILES),fold change,outcome
CCC(CC)COC(=O)C1=C(C)NC(=O)CC1c1ccccc1C (centres undefined),1.08 (inactive),
CC1CCN(S(=O)(=O)c2ccc3c(c2)N(CC(=O)NCCN2CCCC2)C(=O)CO3)CC1,-1.01 (inactive),
COc1ccc(S(=O)(=O)NC(C)(C)C)cc1-c1nnc2c3ccccc3c(C)nn12,-1.62 (inactive),
Cc1cccc(CCn2c(=O)c3ccccc3n(Cc3cc(=O)n4ccccc4n3)c2=O)c1,-1.38 (inactive),
Cc1ccc(OCc2nc(-c3ccc(-n4cccc4)cc3)no2)cc1C,-2.34 (active),
C=CCN1C(=O)C2(/C(=C(/O)c3ccccc3)C(=O)C(=O)N2CCCN2CCOCC2)c2ccccc21 (centres undefined),1.29 (inactive),
Cc1ccn2cc(-c3cccc(S(=O)(=O)N4CC(C)OC(C)C4)c3)nc2c1 (centres undefined),-1.09 (inactive),
CCN(CC)S(=O)(=O)c1ccc2c(c1)N(CC(=O)NC1CC1)C(=O)CO2,-1.73 (inactive),
Cc1cc(C(F)(F)F)nc(Nc2nc3ccccc3o2)n1,-1.19 (inactive),
COc1ccc(S(=O)(=O)n2cnc3ccccc32)c(C)c1,-1.08 (inactive),
Fc1ccc(-c2nnc3ccc(N4CCOCC4)nn23)cc1,1.05 (inactive),
CCCCN1C(=O)/C(=C2\SC(N3CCCCC3)=NC2=O)c2ccccc21,-8.65 (active),
Cc1nn(CC(=O)Nc2sc3c(c2C#N)CCCCC3)c(C)c1[N+](=O)[O-],-1.25 (inactive),
O=C(c1cncc(Br)c1)N1CCN(c2ccc(N3CCOCC3)nn2)CC1,1.24 (inactive),
CCOC(=O)C1=C(CS(=O)(=O)c2ccc(C)c(C)c2)NC(=O)NC1c1ccc(O)c(OC)c1 (centres undefined),1.22 (inactive),
COCCn1c(SCC(=O)NCC2CCCO2)nnc1-c1c[nH]c2ccccc12 (centres undefined),,inactive
O=C1Nc2ccc(Br)cc2/C1=C\c1nc2ccccc2c(=O)n1-c1cccc(C(=O)O)c1,,inactive
CCOC(=O)CSc1nnc(-c2c[nH]c3ccccc23)n1C,,inactive
Cc1ccc2oc(-c3ccccc3C(=O)O)cc(=O)c2c1,1.62 (inactive),
